Laboratory results taken from PubChem BioAssay (NCATS).
Results filed as inconclusive are left out. Calls of active or inactive are those of the source. Calls follow the shape of the dose curve; as a rule, active = well fitted curve in the direction sought with a large enough effect; inconclusive = small, poorly fitted or top-dose-only effect, or another doubt; inactive = no such curve, though single readings can be large; an effect the other way counts as inactive or inconclusive.

Assays:
[1] = qHTS assay for measurement of the activity of small molecule inhibitors on Zika virus induced Caspase-3 activity in human iPSC derived neural progenitor cells (hNPCs) (AID 1224857); also: nearly all actives have a fitted effect of over 65% in size
Outline: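 Cells were plated at 350 per well and grown 16 to 20 hours. Compound pretreatment lasted one hour, after which ZIKV (2 FFU/cell) was added for 6 hours. Percent inhibition was normalized between uninfected and infected controls.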

[2] = qHTS assay for measurement of the activity of small molecule inhibitors on Zika virus induced Caspase-3 activity in human astrocytoma cells (AID 1224859)
Outline: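 Percent inhibition of virus-induced caspase-3/7 signal is calculated against uninfected and ZIKV-infected control cells. Cells are SNB-19, infected at 2 FFU/cell for 6 h after 1 h compound exposure.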

[3] = NS1 protein of Zika virus - qHTS assay to identify small molecule inhibitors in human HEK 293 cells (AID 1347053); also: series mostly up to about 46 µM; nearly all actives have a fitted effect of over 55% in size
Outline: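 TR-FRET signal from two anti-ZIKV NS1 antibodies quantified NS1 in HEK 293 cells 24 h after MR766 infection at MOI = 0.5; compounds were added 1 h before virus. Uninfected cells and infected cells defined the NS1 normalization range.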

[4] = qHTS of pediatric cancer cell lines to identify multiple opportunities for drug repurposing: Primary screen for TC32 cells (AID 1347089); also: nearly all actives have a fitted effect of over 60% in size
Outline: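 qHTS, TC32, 48 h drug treatment, CellTiter-Glo luminescence as a proxy for metabolically active cells; primary top concentration 46 µM (MIPE 11-pt, NPC 8-pt); confirmatory 11-pt.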

[5] = qHTS of pediatric cancer cell lines to identify multiple opportunities for drug repurposing: Primary screen for DAOY cells (AID 1347090); also: series mostly up to about 46 µM; nearly all actives have a fitted effect of over 55% in size
Outline: (§1)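 Eight- or eleven-point concentration series, 48 h treatment at 37 degrees C in growth media; readout CellTiter-Glo luminescence. Potency and efficacy were taken from the concentration-response curves.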

[6] = qHTS of pediatric cancer cell lines to identify multiple opportunities for drug repurposing: Primary screen for SJ-GBM2 cells (AID 1347091)
Outline: as §1

[7] = qHTS of pediatric cancer cell lines to identify multiple opportunities for drug repurposing: Primary screen for A673 cells (AID 1347092); also: nearly all actives have a fitted effect of over 45% in size
Outline: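 Luminescence from CellTiter-Glo, taken after 15 min at room temperature, served as the proxy for metabolically active cells following 48 h treatment. Both potency and efficacy were taken from curves fitted to the titration data.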

[8] = qHTS of pediatric cancer cell lines to identify multiple opportunities for drug repurposing: Primary screen for SK-N-MC cells (AID 1347093); also: series mostly up to about 46 µM
Outline: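 Metabolically active cells were quantified by ATP-dependent luminescence (CellTiter-Glo, 15 min at room temperature) following 48 h treatment. Cells had been plated at 500-1,000 per well and settled for 5 h beforehand.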

[9] = qHTS of pediatric cancer cell lines to identify multiple opportunities for drug repurposing: Primary screen for BT-37 cells (AID 1347094); also: series mostly up to about 57 µM
Outline: (§2)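 Plated cells (500-1,000 per well, growth media) were allowed to settle for 5 hours, treated with compound dilutions for 48 hours, then lysed with CellTiter-Glo for 15 min at room temperature before luminescence reading.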

[10] = qHTS of pediatric cancer cell lines to identify multiple opportunities for drug repurposing: Primary screen for NB-EBc1 cells (AID 1347095)
Outline: as §2

[11] = qHTS of pediatric cancer cell lines to identify multiple opportunities for drug repurposing: Primary screen for U-2 OS cells (AID 1347096); also: nearly all actives have a fitted effect of over 50% in size
Outline: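 Cells (500-1,000/well) in growth media were settled 5 h at 37 degrees C, then given compounds for 48 h. Viability was read as CellTiter-Glo luminescence. Primary runs used MIPE at 11 points (0.78 nM-46 µM) and NPC at 8 points (0.59 nM-46 µM); follow-ups used 11 points.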

Measured: Potency

Cc1nc(C2CCCCC2)c(-c2ccc(S(N)(=O)=O)c(F)c2)o1
inactive: all assays above

CCCCCN(CCCOC)C(=O)C(CCC(=O)O)NC(=O)c1ccc(Cl)c(Cl)c1 (stereo not given)
inactive: all assays above

O=c1[nH]c2ccccc2c(=O)n1CCCl
inactive: all assays above

CCC(=O)O[C@H]1[C@H](O[C@@H]2[C@@H](C)[C@H](O[C@H]3C[C@@](C)(OC)[C@@H](O)[C@H](C)O3)[C@@H](C)C(=O)O[C@H](CC)[C@@](C)(O)[C@H](O)[C@@H](C)C(=O)[C@H](C)C[C@@]2(C)O)O[C@H](C)C[C@@H]1N(C)C
inactive: all assays above

C=CCOc1cc(Cl)ccc1C(=O)NCCN(CC)CC
inactive: all assays above

O=C(O)c1ccc(OCCN2CCCCC2)cc1
inactive: all assays above

O=C1Nc2cc(Cl)ccc2Oc2ccccc21
inactive: all assays above

Cc1c(F)cc2c(=O)c(C(=O)O)cn3c2c1CCC3C (stereo not given)
inactive: all assays above

CCCc1c2oc(C(=O)O)cc(=O)c2cc2c(=O)cc(C(=O)O)n(CC)c12
inactive: all assays above

C/C(=N/NC(=O)c1ccncc1)C(=O)O
inactive: all assays above

Cc1onc(-c2c(Cl)cccc2Cl)c1C(=O)Cl
inactive: all assays above

CCN(CC)C(=O)C1CN2CCc3cc(OC)c(OC)cc3C2CC1OC(C)=O (stereo not given)
inactive: all assays above

CCC(=O)Oc1ccc2c(c1)CC[C@@H]1[C@@H]2CC[C@@]2(C)[C@H]1C[C@@H](OC(=O)CC)[C@@H]2OC(=O)CC
inactive: all assays above

COc1ccc(OC(=O)N(CC(=O)O)Cc2ccc(OCCc3nc(-c4ccccc4)oc3C)cc2)cc1
not listed: [8]
inactive: all other assays above

C/C(=N\O)[C@@H](C)NCC(C)(C)CN[C@H](C)/C(C)=N/O
inactive: all assays above

CCCCN(CCCC)C(C(N)=O)c1ccc(OC)cc1 (stereo not given)
inactive: all assays above

CC(=O)O[C@H]1CC[C@@]2(C)C(=CC[C@@H]3[C@@H]2CC[C@]2(C)C(C(C)=O)=CC[C@@H]32)C1
inactive: all assays above

Clc1ccc2c(c1)Nc1ccccc1S2
not listed: [9]
inactive: all other assays above

NS(=O)(=O)c1ccc(N2CCCCS2(=O)=O)cc1
not listed: [10]
inactive: all other assays above

CC(=O)N1CCN(c2ccc(O)cc2)CC1
not listed: [9] | [11]
inactive: all other assays above

C[C@H]1C[C@H](O)c2ccsc2S1(=O)=O
not listed: [9]
inactive: all other assays above

CCn1ccc(NS(=O)(=O)c2ccc(N)cc2)nc1=O
inactive: all assays above

CC(C)(C)c1cc(C=O)cc(C(C)(C)C)c1O
not listed: [10]
inactive: all other assays above

CCCC(=O)OCOC(=O)C1=C(C)NC(C)=C(C(=O)OC)C1c1cccc(Cl)c1Cl (stereo not given)
inactive: all assays above

Oc1ccccc1-c1nnco1
not listed: [9] | [10]
inactive: all other assays above

CN(C)CCN1CCN(c2cccc(Cl)c2)C1=O
inactive: all assays above

N#CC1(c2ccc(F)cc2)CCC(=O)CC1
inactive: all assays above

CCOc1ccccc1OCC1CNCCO1 (stereo not given)
not listed: [9]
inactive: all other assays above

CN(C)[C@@H]1C(=O)C(C(N)=O)=C(O)[C@@]2(O)C(=O)C3=C(O)c4c(O)cccc4C[C@H]3C[C@@H]12
not listed: [9]
inactive: all other assays above

CC(C)C(=O)OCc1cccc(OC(=O)[C@@H]2N3C(=O)[C@@H](NC(=O)Cc4ccccc4)[C@H]3SC2(C)C)c1
not listed: [8]
inactive: all other assays above

CC(=O)N(CC(=O)N(C)C)c1ccccc1
inactive: all assays above

Cc1ccc2ccc(Cl)cc2n1
inactive: all assays above
